# Pf growth 96h – inhibits malaria parasite growth, 96 h | P. falciparum luciferase reporter growth, 96 h | Potency, µM (series often up to 28.7 µM), inactives show top-dose activity change, negative = inhibition, hits mostly inhibitors | hit rate 6.9% among 320,000 | AID 504834
#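 Plates of compound plus infected erythrocytes (2% hematocrit, 0.05% parasitemia final) incubate 96 hours, 37 C, 5% CO2. Detection reagent added; reduced luminescence from the parasites' luciferase reporter flags inhibition.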
# Vaccinia mCherry – vaccinia inhibition (mCherry reporter). Vaccinia virus mCherry reporter infection, fluorescence. Potency, µM (top dose mostly 36.5 µM), inactives show at the top dose activity change, negative = inhibition, usual class: inhibitors. hit rate 0.63% among 310,000. AID 720579; calls by dose curve; tested in A549 cells; note: nearly all actives have a fitted effect of over 35% in size
# Pf growth 48h – P. falciparum growth inhibition at 48 hours (one generation); P. falciparum luciferase growth in erythrocytes, 48 h; Potency, µM (series often up to 28.7 µM), for inactives: at the top dose activity change, negative = inhibition, hits mostly inhibitors; hit rate 5.9% among 310,000
#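 Luminescence readout; reporter = integrated firefly luciferase in P. falciparum. RBC culture at 2% hematocrit, 0.1% parasitemia final, 37 C/5% CO2; decreased signal taken as growth inhibition.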
# AMA1-RON2 inh – inhibitors of Plasmodium falciparum AMA1-RON2 interaction. AlphaScreen AMA1-biotinylated RON2 peptide binding. Potency, µM (series often up to 58.2 µM), for inactives: at the highest dose activity change, negative = inhibition, hits mostly inhibitors. hit rate 0.2% among 360,000. AID 720542;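 note: 0% = vehicle wells and -100% = peptide control; nearly all actives have a fitted effect of over 45% in size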
#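 AMA1 (3D7) with his tag at 25 nM final met compounds first, then biotinylated RON2 peptide at 25 nM; detection used donor plus acceptor beads, 10 µg/mL apiece, read by AlphaScreen after 30 min at room temperature.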
# Vaccinia Venus – vaccinia inhibition (Venus reporter). Vaccinia virus Venus reporter expression, fluorescence. Potency, µM (series often up to 36.5 µM), without a hit: at the highest dose activity change, negative = inhibition, actives largely listed as inhibitors. hit rate 0.46% among 330,000; calls by dose curve; tested in A549 cells; note: nearly all actives have a fitted effect of over 30% in size
# * = called active by the depositor; i = inactive; ? = inconclusive; nt = no result shown; [ ] = remark or other dose. Compounds with a hit are over-represented: about 8.7% of the library has one in this group of screens. Unless noted, calls come from the whole dose curve; as a rule, active = well fitted curve in the direction sought with a large enough effect; inconclusive = small, poorly fitted or top-dose-only effect, or another doubt; inactive = no such curve, though single readings can be large; an effect the other way counts as inactive or inconclusive. Unless noted, % is set by controls: 0 for no effect and ±100 for the full control effect; potency is the fitted concentration of half-maximal effect.
SMILES,Pf growth 96h,Vaccinia mCherry,Pf growth 48h,AMA1-RON2 inh,Vaccinia Venus
Cc1ccc(Cn2c(=O)n(CCc3ccccc3)c(=O)c3c(C)c(C)sc32)cc1,nt,-12%,nt,nt,-1%
COc1ccc(S(=O)(=O)N2CCC(C(=O)Nc3ccccc3N3CCCCC3)CC2)cc1OC,8.3µM*,-11%,0%,-9%,-25%
COc1cc2c(cc1OC)C1O[C@](c3ccsc3)(C2)OC2=C1C(=O)OC1(CCCCC1)C2,1.3µM*,nt,?,nt,nt
COc1ccc(CNCCC(c2ccc(F)cc2)c2ccc(OC)cc2)cc1 (stereo not given),?,?,?,-2%[11.6 µM],?
CC(C)c1ccc(NC(=O)c2cc(S(=O)(=O)N3CCCCC3)cn2C)cc1,nt,-14%,nt,nt,-23%
COc1ccc(NC2=NC(=S)N(c3ccccc3C)C23CCCCC3)cc1,-74%,nt,nt,10%,nt
Cc1ccc(CCNC(=O)c2ccc(CS(=O)(=O)c3ccc(Br)cc3)o2)cc1,nt,-4%,nt,nt,-1%
Cc1nc2ncnn2c(C)c1CCC(=O)NCc1ccc(Cl)cc1,nt,-3%,nt,nt,-2%
CCOC(=O)N1CCN(C(=O)C2CCN(S(=O)(=O)c3ccc(OCC)cc3)CC2)CC1,44%,-20%,0%,-2%,-8%
CCN(CC)CCNCc1cc(Cl)c(OCC(=O)Nc2ccccc2)c(OC)c1,?,nt,?,-3%,nt
CC(C)N=c1cc2n(-c3ccc(Cl)cc3)c3ccccc3nc-2cc1Nc1ccc(Cl)cc1,?,i,2.9µM*,-28%,?
O=c1c(Cc2ccc(F)cc2)c(O)ccn1C1CC1,-13%,i,5.2µM*,0%,-19%
COc1ccc(-n2nc(C(=O)NCC(=O)Nc3ccccn3)c3ccccc3c2=O)cc1Cl,9.3µM*,-11%,6%,10%,-3%
Cc1cc(OCC(=O)Nc2cc(-c3nc4ccccc4[nH]3)ccc2C)ccc1Cl,nt,-13%,nt,nt,-12%
O=C(NCCc1c[nH]c2ccccc12)C(=O)NCC(c1cccnc1)N1CCN(c2ccccc2)CC1 (stereo not given),8.3µM*,16µM*,13µM*,-11%,?
N=c1n(Cc2ccccc2)c2ccccc2n1CC(O)COc1ccccc1 (stereo not given),9.3µM*,nt,15µM*,-10%,nt
CC(=O)Nc1ccc(-c2csc(NNC(=O)c3ccc(C)cc3)n2)cc1,14%,-8%,6%,77%,-3%
COc1cccc(CNC(=O)c2cc3c(=O)oc4ccc(C)cc4c3s2)c1,nt,?,nt,nt,-27%
CCOc1ccc(/C=N/NC(=S)NC2CC3C=CC2C3)cc1 (stereo not given),8.3µM*,nt,?,87%,nt
CCOC(=O)C1=C(C)N(c2ccccc2)C(=O)C1CC(=O)O (stereo not given),12µM*,i,-27%,11%,-10%
CSc1ccccc1NC(=O)Cn1nc([N+](=O)[O-])c(Cl)c1C,5%,i,22%,1%,-13%
Cc1cccc(Oc2ccc(S(=O)(=O)N3CCCCC3)cc2NC(=O)C2=COCCO2)c1,?,nt,13µM*,0%,nt
CC(C)Sc1nc2sc3c(c2c(=O)n1Cc1ccccc1)CCCC3,nt,-12%,nt,nt,-6%
CSc1nsc(/C=C/Nc2ccc(Cl)cc2)c1C#N,1.2µM*,-10%[1.46 µM],1.2µM*,-1%,-13%
Cc1c(NC(=O)c2nn(CC(C)C)c(=O)c3ccccc23)c(=O)n(-c2ccccc2)n1C,?,i,-12%,9%,-13%
SMILES,Pf growth 96h,Vaccinia mCherry,Pf growth 48h,AMA1-RON2 inh,Vaccinia Venus
O=C(CCN1C(=O)/C(=C/c2ccccc2Cl)SC1=S)N1CCOCC1,?,?,13µM*,-1%,?
CC(C)OCCCN1CC(=O)N2C(c3cccc([N+](=O)[O-])c3)c3[nH]c4ccccc4c3C[C@H]2C1=O (stereo not given in full),?,nt,8.3µM*,-8%,nt
CCC(=O)N1CCc2cc(S(=O)(=O)CCC(=O)O)ccc21,7.4µM*,i,14%,5%,-17%
CCCCN1C(=N)C(CC)(CC)C(=O)NC1=O,15µM*,-12%,7%,38%,-10%
CC(=O)c1ccc(NS(=O)(=O)c2ccc(C)cc2)cc1,34%,-25%,nt,-10%,-11%
COc1ccc(NC(=O)CN(C)C(=O)CCCc2c[nH]c3ccccc23)cc1,10µM*,-2%,?,-7%,-12%
COc1ccc(-n2c(C)c(C(C)=O)c3cc(OC(C)=O)ccc32)cc1,-26%,nt,104%,-2%,nt
CCCN1C2=NCCCN2c2ccccc21,?,i,-19%,8%,-7%
O=C(Cn1c(=O)n(Cc2ccco2)c(=O)c2ccccc21)Nc1ccc(Cl)cc1Cl,nt,-6%,nt,nt,-12%
c1ccc(OCCOCCN2CCN(C(c3ccccc3)c3ccccc3)CC2)cc1,-23%,?,?,?,-28%
O=C(NCC(c1cccnc1)N1CCN(c2ccc(F)cc2)CC1)c1cccc(Cl)c1 (stereo not given),1%,-3%[1.46 µM],12µM*,5%,?
CNS(=O)(=O)c1cccc(C(=O)NCC2(N3CCCCC3)CCCCC2)c1,40%,-9%,9%,-6%,2%
N#C/C(N=Nc1ccccc1O)=N\Nc1ccccc1O,?,?,?,-15%,?
O=C(CCNC(=O)c1ccc(Cl)cc1)Nc1ncccc1O,10%,i,6%,55%,-29%
OC(COCc1ccc(Cl)cc1)CN1CC=C(c2ccccc2)CC1 (stereo not given),3.3µM*,?,9.3µM*,6%,4%
Cc1cccn2c(=O)c(/C=C(\C#N)C(=O)NC3CCS(=O)(=O)C3)c(Oc3ccccc3Cl)nc12 (stereo not given),?,-24%,4.7µM*,13%,-15%
O=C(Cn1c(NCCCO)nc2ccccc21)c1ccc(Cl)cc1,0%,nt,?,0%,nt
CN(C)CC(C)(C)CNC(=O)c1cnn(-c2nccc(-c3ccc4c(c3)OCO4)n2)c1-c1ccco1,nt,-8%,nt,nt,4%
O=C(O)/C=C/c1ccc2c(c1)S(=O)(=O)N(C1CCCC1)[C@H]2CC(=O)O,nt,-12%,nt,nt,-8%
COc1ccc(-n2nc(C(=O)NCC(=O)Nc3ccc(F)cc3)c3ccccc3c2=O)cc1,4%,-4%,12µM*,-8%,-24%
Cc1ccc(NC(=O)NCc2cccnc2)cc1,-6%,-7%,32%,0%,-4%
O=C(NCC1CCCCC1)C12CN(Cc3ccccc3)CC1C(c1cccc([N+](=O)[O-])c1)=NO2 (stereo not given),?,?,1.7µM*,-5%,-17%
Cc1ccc2[nH]c(=O)c(C3C(C#N)=C(N)Oc4c3ccc3cccnc43)cc2c1 (stereo not given),nt,10µM*,?,-11%,?
CC(C)(C)c1ccc(-c2noc(CCC(=O)NCC3CCCO3)n2)cc1 (stereo not given),307%,nt,nt,-1%,nt
